Rab7 wt modul: modulators of GTP binding to dog Rab7 wildtype GTPase; GST-Rab7 beads, fluorescent GTP binding, flow cytometry; actives lie on both sides; untreated = 100%, excess cold GTP = 0%; GTP binding activity (percent of control), % at 10 µM; 190,000 tested, 0.055% active; AID 758;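 active = fluorescent GTP binding to Rab7 beads changed by at least 20 points from the 100% baseline, either direction, mostly lower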;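 also: median green fluorescence of bound Bodipy-FL-GTP per Rab7 bead population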
Cdc42 wt GTP: human Cdc42 wildtype GTP binding change, either direction. 190,000 tested, 0.2% active. GST-Cdc42 beads, Bodipy-GTP binding, flow cytometry; actives lie on both sides. AID 761. P60953. percent activity (GTP binding), % at 10 µM;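 active = percent activity GTP binding at least 20 points away from the 100% baseline, either down as inhibitor or up as activator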;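 also: median bead fluorescence of bound Bodipy-FL-GTP at 100 nM; below 100% means less GTP binding so inhibitor and above means activator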
Target sequence (P60953 whole entry, looked up): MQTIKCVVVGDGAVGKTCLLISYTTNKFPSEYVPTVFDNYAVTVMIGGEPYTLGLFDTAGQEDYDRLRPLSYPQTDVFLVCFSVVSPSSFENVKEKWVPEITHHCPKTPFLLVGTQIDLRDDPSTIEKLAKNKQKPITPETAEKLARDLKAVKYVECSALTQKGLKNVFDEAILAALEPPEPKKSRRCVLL
Rac1 mut GTP: modulators of GTP binding to human Rac1 activated mutant. 190,000 tested, 0.11% active. GST-Rac1 activated beads, fluorescent GTP binding, flow cytometry; actives lie on both sides; 100% means binding = to untreated wells. percent activity (GTP binding), % at 10 µM. AID 764;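 active = GTP binding at least 20 percentage points away from the 100% baseline, in either direction, so actives lie on both sides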
HRas wt GTP bind: human HRas wildtype GTP binding, change in either direction | P01112 | GST-Ras wt beads, Bodipy-FL-GTP binding, flow cytometry; actives lie on both sides | GTP binding activity, % at 10 µM | 190,000 tested, 0.14% active | AID 759;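 active = GTP binding activity at least 20% away from the 100% baseline, either lowered as inhibitor or raised as activator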
Target sequence (P01112 whole entry, looked up): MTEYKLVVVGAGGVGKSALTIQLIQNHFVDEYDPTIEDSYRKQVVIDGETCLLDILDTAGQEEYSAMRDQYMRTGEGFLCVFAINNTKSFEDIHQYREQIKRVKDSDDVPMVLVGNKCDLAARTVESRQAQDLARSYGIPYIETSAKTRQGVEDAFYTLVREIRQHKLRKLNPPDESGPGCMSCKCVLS
Rac1 wt modul: alters GTP binding to wildtype human Rac1. 190,000 tested, 0.27% active. GST-Rac1 beads, fluorescent GTP binding, flow cytometry; actives lie on both sides; 0 = cold GTP competed, 100 = untreated. P63000. GTP binding activity (% of control), % at 10 µM. AID 757;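 active = GTP binding activity at least 20 points away from the 100% control level, either lower or higher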
Rab2 wt GTP: changes GTP binding to wildtype dog Rab2A, up or down; P61105; GST-Rab2 wt beads, Bodipy-GTP binding, flow cytometry; GTP binding activity, % at 10 µM; 190,000 tested, 0.19% active;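 active = GTP binding activity at least 20 points away from 100%, either lowered or raised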
Numbers stand for hits; n = inactive; [ ] = remark or other dose. Rows were chosen to be rich in hits. Some 0.38% of all compounds tested hit in one or more screens of this group.

SMILES	Rab7 wt modul	Cdc42 wt GTP	Rac1 mut GTP	HRas wt GTP bind	Rac1 wt modul	Rab2 wt GTP
COc1cc(C(=O)OCC(=O)Nc2ccc3c(c2)OC(F)(F)O3)ccc1OCc1c(C)noc1C	28	34	37	43	39	40
Cc1ccc2sc(NNC(=O)c3cc(=O)c4ccccc4o3)nc2c1C	n	n	77	n	n	n
O=C(NCc1ccco1)c1cnn2c(C(F)F)cc(-c3ccccc3)nc12	n	n	n	n	n	n
Cc1ccc(-c2csc3nc4c5ccccc5c(NCCCN(C)C)nn4c(=O)c23)cc1	n	72	n	73	79	77
O=C(N=Nc1c(O)[nH]c2ccc([N+](=O)[O-])cc12)c1cc(-c2ccccc2Cl)nc2ccccc12	n	n	n	n	n	n
O=C(O)C1CSC(CCc2ccccc2)N1 (configuration not stated)	n	n	n	n	123[activator]	n
COc1ccc(NC(=O)COC(=O)c2ccc(OCc3c(C)noc3C)cc2)cc1OC	n	n	n	n	n	n
O=C(CNS(=O)(=O)c1ccc(Cl)cc1)OCC(=O)N1CCCc2ccccc21	n	n	n	n	n	n
Cn1c(=O)c2c(ncn2CC(O)CNc2cccc(Cl)c2)n(C)c1=O (configuration not stated)	n	n	n	n	124[activator]	n
Cc1ccc(/C=N/NC(=O)c2ccc(Cn3cc([N+](=O)[O-])cn3)o2)cc1	n	n	n	n	n	n
CN(C)S(=O)(=O)c1cccc(-c2nnc(SCCNCCO)n2-c2ccc(F)cc2)c1	n	n	n	n	n	n
O=C(CSc1ccc2nnc(-c3ccccn3)n2n1)Nc1nccs1	n	65	73	68	54	62
CCCCCN(C(=O)NC(=O)Nc1ccccc1C)S(=O)(=O)c1ccccc1	n	n	n	n	n	n
O=C(Cn1nc2ccccc2n1)N/N=C/c1cc([N+](=O)[O-])ccc1O	n	70	79	73	61	70
Cc1[nH]n(-c2ncc(-c3ccccc3)s2)c(=O)c1C(c1ccc(Br)cc1)C(C#N)C#N (configuration not stated)	n	n	n	n	n	n
COc1cc2c(cc1OC)-c1cc(N3CCCCCC3)nc(=O)n1CC2	n	n	n	n	n	n
CCOC(=O)c1ccc(NC(=O)c2c(NC(=O)CCC(=O)O)sc3c2CCCCC3)cc1	n	n	n	n	n	n
CCOC(=O)c1cc([N+](=O)[O-])c([N+](=O)[O-])cc1NC(C)=O	n	78	n	n	n	n
Cc1ccc(N=Nc2c(N)[nH]n3c(=O)cc(-c4ccccc4)nc23)cc1	n	79	77	n	79	78
Fc1ccc(-c2ccnc(=S)[nH]2)cc1	n	n	n	n	n	n
O=C(N/N=C(\Cc1ncc[nH]1)c1ccccc1)c1cccnc1	n	n	n	n	n	n
Cc1ccc2nc(NC(=O)c3ccc(NS(=O)(=O)c4cccs4)cc3)sc2c1	n	n	n	n	n	n
CCOc1ccc2c(c1)c(N=Nc1cccc(C(=O)O)c1)c(O)n2C	n	n	n	n	n	n
N#Cc1c(Cl)nc(SCc2ccccc2)nc1-c1ccccc1	n	n	n	n	n	n
COCCn1c(SCC(=O)NCC2CCCO2)nc2c(c1=O)SC(C)C2 (configuration not stated)	n	n	n	n	n	n
SMILES	Rab7 wt modul	Cdc42 wt GTP	Rac1 mut GTP	HRas wt GTP bind	Rac1 wt modul	Rab2 wt GTP
CCc1nnc2c(N(C)C)nc3ccccc3n12	n	n	n	n	76	n
COc1ccc2c(C)cc3nncn3c2c1	n	n	n	n	79.0	n
CCN(CC)S(=O)(=O)c1ccc2c(c1)c(=O)c(C(=O)N1CCc3ccccc3C1)cn2C	n	n	n	n	132[activator]	n
COCCNC(=O)c1cnn2c(C(F)F)cc(-c3ccccc3)nc12	n	n	n	n	79	n
Cc1ccc(N=Nc2c(=O)[nH]n3c(C)cc(C)nc23)cc1	n	n	n	n	n	n
O=C(COC(=O)/C=C/c1ccc(Cl)cc1)Nc1ccc2c(c1)OCCO2	n	n	78	n	79	76
O=C(O)c1ccccc1OCCOc1ccccc1	123.0[activator]	138.0[activator]	132.0[activator]	123.0[activator]	157.0[activator]	130.0[activator]
COc1cc2[nH]c(=S)nc(NC3CCCCCC3)c2cc1OC	n	69	n	66	60	69
O=C(NCCCN1CCOCC1)c1sc2ccccc2c1Cl	n	n	n	n	n	n
COc1cccc2sc(Nc3nc(-c4ccccn4)cs3)nc12	n	n	n	n	79.0	n
O=C(CCN1CCCCC1)c1ccc2c(c1)OCCO2	n	n	n	n	n	n
COC(=O)c1ccc(/C=N/Nc2nc(-c3ccc(Cl)cc3Cl)cs2)cc1	124.0[activator]	127.0[activator]	n	121.0[activator]	130.0[activator]	123.0[activator]
O=C1N(Cc2cccnc2)C[C@@H]2C[C@@H](c3ccc4nsnc4c3)N3CCC[C@@]123	n	n	n	n	n	n
CCCCC(CC)C(=O)Nc1ccc(C)c(O)c1 (configuration not stated)	n	n	n	n	n	n
O=C(N/N=C/c1c(O)n(Cc2ccccc2)c(=O)c2ccccc12)c1cccnc1	n	65	68	78	55	71
O=C(NCc1ccc2c(c1)OCO2)c1ccc(CSCc2cccc(Cl)c2)o1	n	79	n	n	n	n
COc1ccc(N2CCN(C(=O)Cn3cnc4c(cnn4-c4ccc(C)cc4)c3=O)CC2)cc1	n	n	n	n	n	n
CC(C)Cc1csc(NC(=O)c2ccc(Cl)cc2)c1C(=O)O	n	n	n	n	n	n
CO/N=C/NC(=O)NOCc1ncc(C(F)(F)F)cc1Cl	n	n	n	n	123.0[activator]	n
COc1ccccc1C(=O)N=Nc1c(O)[nH]c2ccc([N+](=O)[O-])cc12	66	51	66	53	45	51
O=C(Nc1sc2c(c1C(=O)O)CCCCC2)c1ccccc1	n	78.0	77.0	n	n	n
CCOc1cc(/C=C2\SC(=O)N=C2N)ccc1O	n	n	n	n	77.0	n
O=C(O)CCCN1C(=O)/C(=C\c2ccco2)SC1=S	n	n	n	n	n	n
COC(=O)COc1ccc(/C=N/NC(=O)c2ccc(N(Cc3ccccc3)S(C)(=O)=O)cc2)cc1	n	n	n	n	76	76
CC1(C)CC(=O)/C(=C(/O)CCCN2C(=O)c3ccccc3C2=O)C(=NC(C)(C)C)C1	n	n	n	n	n	n
CCc1ccccc1OCC(=O)Nc1nc(-c2cccnc2)cs1	n	n	n	n	n	n
COc1ccc(C(=O)c2c(O)cc(-c3ccc(OC)cc3)oc2=O)cc1	125[activator]	n	n	n	137[activator]	n
C#CC[N+]1(CC#Cc2ccc(C)cc2)CCCCC1	n	n	n	n	n	n

Screening data deposited in PubChem by NMMLSC.
